# The panel holds about 83,000 compounds, 20% with a hit somewhere; the sample as a whole holds those more often.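 Step 1: grow cells in 96-well plates. Step 2: add test compound at a single concentration. Step 3: incubate 48 h. Step 4: record percent growth.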 A number with no mark means an inactive call. Active and inactive are the calls of the source. Rule for the calls: active = growth percent below 10; inactive = the rest.
# Experiments:
# Assay in all cases: NCI-60 one-dose screen, 48 h (100 = growth as untreated, 0 = no growth, -100 = all killed)
# Settings in all cases: 10 µM unless noted
# NCI-H226 lung = test system: NCI-H226 lung
# NCI-H322M lung = test system: NCI-H322M lung
# HOP-62 NSCLC = test system: HOP-62 NSCLC
# NCI-H460 lung = test system: NCI-H460 lung
# HOP-92 NSCLC = test system: HOP-92 NSCLC
# NCI-H522 lung = test system: NCI-H522 lung
# A549/ATCC NSCLC = test system: A549/ATCC NSCLC
# 786-0 renal = test system: 786-0 renal
# COLO 205 colon = test system: COLO 205 colon
Structure (SMILES),growth (NCI-H226 lung) [%],growth (NCI-H322M lung) [%],growth (HOP-62 NSCLC),growth (NCI-H460 lung),growth (HOP-92 NSCLC),growth (NCI-H522 lung),growth (A549/ATCC NSCLC) [%],growth (786-0 renal),growth (COLO 205 colon)
Cc1[nH]c(N=Nc2ccccc2)nc1N=Nc1ccccc1,12.7,39,36.5%,16.2%,40.3%,-17.5% (active),27,6.21% (active),17.2%
CC1=C(CCCOC(=O)NCCCl)C2=C(C)C3(CC3)[C@@](C)(O)C(=O)C2=C1,70,41.1,-3.61% (active),3.59% (active),8.91% (active),26.6%,17.9,11.6%,3.83% (active)
CC(C)Cc1cc(CNC(=O)C2[C@H]3CN(C(=O)c4ccccc4)C[C@@H]23)nn1-c1ccccc1 (stereo partly specified),94.1,95.3,83.4%,102%,115%,49.4%,72.2,99.4%,93.1%
COC1=CC=CC2(OC)C3(O)CCCc4cccc(c43)N3C(=O)COC132 (stereo unspecified),103,101,102%,105%,89.9%,78.8%,90.8,102%,107%
CCCn1c2cc(OCc3cn(-c4ccc(Br)cc4)nn3)ccc2c2ccnc(C)c21,25.6,71.5,63.9%,36.2%,60%,76.1%,53.7,36.7%,42%
CN1C(=O)c2cc(Cl)nc3c(NC(=O)c4cccc(Cl)c4)c(Cl)c(NC(=O)c4cccc(Cl)c4)c1c23,23.6,28.3,17.4%,2.82% (active),-38.4% (active),-54.6% (active),83.8,41.6%,1.5% (active)
COc1ccc(C(=O)c2cc(OC)c(OC)c(OC)c2)cc1OC(=O)CCl,109,44.5,22%,8.25% (active),52.9%,-12.4% (active),23,28.7%,16.4%
Nc1n[nH]c2cccc(C#Cc3cccc(NC(=O)c4cc(N5CCOCC5)cc(C(F)(F)F)c4)c3)c12,43.9,55.2,48.2%,47.3%,34.1%,53.2%,69.5,57.7%,18.2%
O=C1CC23OC(C(O)c4ccccc4N12)C1C(c2ccccc2)=NOC13 (stereo unspecified),82,79.7,68.5%,76.5%,43.3%,40.8%,82.9,37.2%,50.6%
